Source: PubChem BioAssay (NCI)
About 79,000 compounds went through this panel and 15% of them were active in at least one assay; those are over-represented in the sample as a whole. The source made the active and inactive calls. No stated cut-off is given here; in the data, active means growth inhibition above about 70%; inactive means the rest. Where a SMILES comes first, the peptide text is derived from it. [ ]: non-standard residue; d: D form. ξ: configuration not given here. ξH = NC(Cc1c[nH]cn1)C(=O)O

Experiments:
[1] = NCI Yeast Anticancer Drug Screen. Data for the rad50 strain (AID 155);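 further: 0% = growth of vehicle-only cultures of the same strain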; conditions: S. cerevisiae rad50 strain growth inhibition; at 50.0 µM; hits give high values
Method in brief: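 Relative growth inhibition (compound vs vehicle) was measured in yeast with a defined repair-gene alteration.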

[2] = NCI Yeast Anticancer Drug Screen. Data for the mec2-1 strain (AID 157); conditions: S. cerevisiae mec2-1 strain, at 50.0 µM, hits give high values
Method in brief: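 Each compound was tested on mec2-1 yeast, a strain altered in DNA damage repair or cell cycle control. Growth inhibition is reported relative to vehicle.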

[3] = NCI Yeast Anticancer Drug Screen. Data for the sgs1 mgt1 strain (AID 161);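 further: 0% = growth of cultures given vehicle only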; conditions: S. cerevisiae sgs1 mgt1 strain, at 50.0 µM, hits give high values
Method in brief: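 Mutant yeast exposed to compound; growth scored against vehicle-only wells.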

[4] = NCI Yeast Anticancer Drug Screen. Data for the cln2 rad14 strain (AID 165);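 further: 0% = growth equal to vehicle treated cultures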; conditions: S. cerevisiae cln2 rad14 strain, at 50.0 µM, hits give high values
Method in brief: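 Test compounds were added to cln2 rad14 yeast cultures; inhibition of growth was then determined by comparison with vehicle treatment.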

[5] = NCI Yeast Anticancer Drug Screen. Data for the bub3 strain (AID 167); conditions: S. cerevisiae bub3 mutant strain, at 50.0 µM, hits give high values
Method in brief: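 Screening used yeast with an engineered genetic alteration affecting cell cycle control. Compound-exposed cultures were compared with vehicle cultures, and reduced growth was taken as inhibition.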

[6] = NCI Yeast Anticancer Drug Screen. Data for the mlh1 rad18 strain (AID 175); conditions: S. cerevisiae mlh1 rad18 strain growth inhibition; at 50.0 µM; hits give high values
Method in brief: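 Inhibition values reflect reduced growth of mutant yeast versus vehicle-treated controls following compound exposure; the mutations affect DNA damage repair.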

Measured: growth inhibition

Nc1ccc(Br)c2ccccc12
inactive: [1] 33.4% | [2] 22.1% | [3] 16.8% | [4] 19.4% | [5] 27.3% | [6] 46.4%

Cc1cc(OC(=O)Nc2cccc(Cl)c2C)ccc1[N+](=O)[O-]
inactive: [1] 1.35% | [2] 53.4% | [3] 25.6% | [4] 3.95% | [5] 48.9% | [6] 1.7%

CC1=C(C(=O)OCCc2ccc([N+](=O)[O-])cc2)C(c2cccc([N+](=O)[O-])c2)C(C(=O)OC(C)C)=C(C)N1 (stereo not given)
inactive: [1] 0.15% | [2] -6.95% | [3] 12.8% | [4] 0.45% | [5] 16.1% | [6] -30.9%

CCN(CC)/[N+]([O-])=N/O
inactive: [1] 26.6% | [2] -14.8% | [3] -2.35% | [4] -0.6% | [5] 15.8% | [6] 16.1%

CN1CC(CN2CCCCCC2)C(O)C(c2ccccc2)C1 (stereo not given)
inactive: [1] 1.7% | [2] -7.1% | [3] 18% | [4] 7.85% | [5] -1.5% | [6] 27.6%

NCC(=O)NC(Cc1cnc[nH]1)C(=O)NCC(=O)O (stereo not given) (H-Gly-[ξH]-Gly-OH)
inactive: [1] -3.45% | [2] 7.9% | [3] -0.2% | [4] -31.6% | [5] 6.2% | [6] 5.15%

CCC1(O)CC2C3C(C(=O)OC)=C4Nc5ccccc5C45CCN(C31)C25 (stereo not given)
inactive: [1] 6.2% | [2] -6.3% | [3] 3.35% | [4] 11.8% | [5] 1.9% | [6] -2.1%

CC(=O)C(C)(C)CCC(C)(C)C(C)=O
inactive: [1] 2.95% | [2] -12.6% | [3] -4% | [4] 13.1% | [5] 8.4% | [6] -20.6%

Nc1nc(N)c2[nH]cnc2n1 (tested in a mixture with another compound)
inactive: [1] -25.5% | [2] -17.1% | [3] -31.6% | [4] 11.3% | [5] -41.6% | [6] -12%

CC1CN(CCCOC(=O)Nc2cccc3ccccc23)CCN1Cc1ccccc1 (stereo not given)
active: [1] 81.2% | [2] 94% | [3] 95.8% | [4] 97.7% | [5] 82% | [6] 95.8%

Cc1ccc(C2C3CCC(=O)C=C3CN2C=O)cc1O (stereo not given)
inactive: [1] 10.2% | [2] 8.4% | [3] -3.2% | [4] -44.6% | [5] -2.6% | [6] 12.8%

Cc1c(Cl)c(C)c(Cc2c(C)c(Cl)c(C)c(Cl)c2O)c(O)c1Cl
inactive: [1] -4.7% | [2] -40.4% | [3] -20.6% | [4] -11.7% | [5] -5.2% | [6] -5.9%

O=C(COc1ccccc1Cl)N1N=C(c2ccccc2)CC1(O)c1ccccc1 (stereo not given)
inactive: [1] -4.25% | [2] 10.1% | [3] 25% | [4] 8.35% | [5] 19.6% | [6] 15.9%

O=CN(c1ccccc1)c1ccccc1
inactive: [1] 3.8% | [2] -2.4% | [3] -2.7% | [4] -15.4% | [5] -4.55% | [6] -23.6%

O=C(O)c1nn(-c2ccccc2)c2c1CSc1ccccc1-2
inactive: [1] 35.5% | [2] 34.2% | [3] 25.6% | [4] 27.2% | [5] 16.9% | [6] 13.2%

CC1OC(OC2C(Oc3cc(O)c4c(=O)cc(-c5ccc(O)cc5)oc4c3)OC(CO)C(O)C2O)C(O)C(O)C1O (stereo not given)
inactive: [1] -6.15% | [2] 5.75% | [3] -14.2% | [4] -19.9% | [5] 6.35% | [6] -7.65%

CC(=O)NO
inactive: [1] 22.1% | [2] -4.05% | [3] 12.1% | [4] -7.05% | [5] -4.6% | [6] 11.3%

c1ccc2c3c(ccc2c1)Oc1ccc2ccccc2c1C3
inactive: [1] -8.55% | [2] -1.45% | [3] -7.2% | [4] -47.4% | [5] -7.35% | [6] 1%

O=C(O)c1ccc2ncc(-c3ccccc3)nc2c1
inactive: [1] 5.3% | [2] 11.7% | [3] 2.35% | [4] -31.1% | [5] -7.4% | [6] 16.4%

O=[N+]([O-])c1cccc(CO)c1
inactive: [1] -9.75% | [2] 17.1% | [3] -1.15% | [4] 8.6% | [5] -7.35% | [6] -5.7%
